According to PubChem BioAssay (Tox21):
Records with an inconclusive call do not appear. Active and inactive are the calls of the source. Unless noted, calls follow the shape of the full dose curve.

Tests used:
[1] = molecular target: Gonadotropin-releasing hormone receptor (Homo sapiens) (UniProt P30968); assay: Human gonadotropin-releasing hormone receptor (GnRHR) small molecule agonists, calcium flux assay in GnRHR-HEK293 cells (AID 1920063); also: nearly all actives have a fitted effect of over 35% in size
Sequence of Gonadotropin-releasing hormone receptor (Homo sapiens) (P30968 whole entry, looked up): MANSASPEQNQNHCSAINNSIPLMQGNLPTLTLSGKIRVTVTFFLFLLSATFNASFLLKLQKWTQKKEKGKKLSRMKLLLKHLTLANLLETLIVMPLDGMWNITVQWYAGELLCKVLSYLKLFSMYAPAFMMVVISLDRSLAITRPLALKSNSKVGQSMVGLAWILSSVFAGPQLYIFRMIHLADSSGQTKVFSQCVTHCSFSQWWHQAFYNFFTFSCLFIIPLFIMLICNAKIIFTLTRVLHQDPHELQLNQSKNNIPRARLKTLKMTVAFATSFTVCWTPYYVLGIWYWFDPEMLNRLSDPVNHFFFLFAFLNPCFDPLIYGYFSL
Procedure, shortened: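 HEK293 cells stably expressing human GnRHR were plated 18 h at 37 °C, loaded with calcium dye 1 h at 37 °C, then given compound in agonist mode; fluorescence (Ex/Em 480/540) read kinetically for 3 min at 1 s intervals.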

[2] = molecular target: KiSS-1 receptor (Homo sapiens) (UniProt Q969F8); assay: Human kisspeptin (KISS1R) small molecule agonists, calcium flux assay in KISS1R-HEK293 cells (AID 1920064; active = well fitted activation curve with a large enough effect in the repeat runs)
Sequence of KiSS-1 receptor (Homo sapiens) (Q969F8 whole entry, looked up): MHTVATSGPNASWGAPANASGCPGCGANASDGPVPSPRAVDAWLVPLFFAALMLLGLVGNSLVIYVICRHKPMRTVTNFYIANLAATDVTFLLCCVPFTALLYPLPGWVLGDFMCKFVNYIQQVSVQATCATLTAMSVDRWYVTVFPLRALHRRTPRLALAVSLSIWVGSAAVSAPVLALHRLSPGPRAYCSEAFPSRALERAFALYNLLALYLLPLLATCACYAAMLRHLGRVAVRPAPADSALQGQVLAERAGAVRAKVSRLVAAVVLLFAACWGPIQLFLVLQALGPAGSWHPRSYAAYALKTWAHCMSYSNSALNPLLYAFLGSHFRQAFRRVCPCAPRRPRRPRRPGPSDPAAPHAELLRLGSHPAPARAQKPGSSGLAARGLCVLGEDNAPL
Procedure, shortened: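 HEK293 cells stably expressing human KISS1R were plated 18 h at 37 °C, loaded with calcium dye for 1 h at 37 °C, then given compound by pin tool. Fluorescence (Ex/Em 480/540) was read kinetically for 3 min.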

[3] = G protein-coupled receptor (GPCR) small molecule agonists, calcium flux assay: HEK293 wild type cell line counter screen (AID 1920065)
Procedure, shortened: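 Cells were plated and cultured 18 h at 37 C/5% CO2, then loaded with calcium dye for 1 h at 37 C. Compounds in DMSO were pin-transferred in agonist mode, and fluorescence (Ex/Em 480/540) was read kinetically for 3 min at 1 s intervals.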

[4] = p53 small molecule agonists, cell-based qHTS assay with human liver microsomes (AID 1963577)
Procedure, shortened: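 p53RE-bla cells, 4,000/well, compound added after 5 h, with human liver microsomes 0.5 mg/mL and NADPH 0.5 mg/mL final; 16 h at 37 C, then LiveBLAzer 2 h RT, fluorescence.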

[5] = p53 small molecule agonists, cell-based qHTS assay with rat liver microsomes (AID 1963578)
Procedure, shortened: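 p53RE-bla cells, 4,000/well, pre-incubated 5 h, then given compounds plus rat liver microsomes (0.5 mg/mL final) and NADPH (0.5 mg/mL final). Incubation 16 h at 37 C; beta-lactamase reporter read by LiveBLAzer fluorescence after 2 h at room temperature.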

[6] = p53 small molecule agonists, cell-based qHTS assay with human liver microsomes: qHTS cell viability counter screen (AID 1963579); also: nearly all actives have a fitted effect of over 45% in size
Procedure, shortened: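 p53RE-bla cells, 4,000/well, dosed 5 hours after plating, with human liver microsomes (0.5 mg/mL final) plus NADPH (0.5 mg/mL final), 16 hours at 37 C. Viability read as CellTiter-Glo luminescence after 30 min at room temperature.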

[7] = p53 small molecule agonists, cell-based qHTS assay with rat liver microsomes: qHTS cell viability counter screen (AID 1963580); also: nearly all actives have a fitted effect of over 45% in size
Procedure, shortened: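 Viability is assessed in parallel with the p53 reporter read: HCT-116 p53RE-bla cells receive compounds plus rat microsomes and NADPH (0.5 mg/mL final apiece), incubate 16 h at 37 C, and then CellTiter-Glo luminescence is recorded.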

[8] = p53 small molecule agonists, cell-based qHTS assay: qHTS cell viability counter screen (AID 1963581); also: nearly all actives have a fitted effect of over 45% in size
Procedure, shortened: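 p53RE-bla HCT-116 cells were exposed to compounds for 16 h at 37 C; after the beta-lactamase FRET read in the same wells, CellTiter-Glo was added and luminescence (intracellular ATP) read after 30 min at room temperature.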

[9] = p53 small molecule agonists, cell-based qHTS assay (AID 1963582; active = well fitted activation curve with a large enough effect in the signal ratio in the repeat runs, not every such curve was filed as active; the % refers to the signal ratio)
Procedure, shortened: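 p53RE-bla beta-lactamase reporter cells rested 5 h at 37 C/5% CO2, then received compounds in DMSO by pin transfer and were incubated 16 h at 37 C. LiveBLAzer B/G FRET substrate was loaded for 2 h at room temperature before fluorescence reading.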

[10] = cAMP Responsive Elements (CRE) small molecule agonists, cell-based qHTS assay (AID 1963590)
Procedure, shortened: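 CRE-bla HEK 293T cells in DMEM with 10% dialyzed FBS, NEAA, pyruvate and 25 mM HEPES were plated 18 h at 37 C/5% CO2, then exposed to compounds in DMSO for 3 h before LiveBLAzer B/G FRET substrate addition.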

[11] = cAMP Responsive Elements (CRE) small molecule antagonists, cell-based qHTS assay (AID 1963591; active = well fitted inhibition curve with a large enough effect in the signal ratio in the repeat runs, not every such curve was filed as active; the % refers to the signal ratio)
Procedure, shortened: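 CRE-bla HEK293T cells were plated 18 h at 37 °C/5% CO2, pinned with compound in DMSO, then stimulated with NKH477 at 0.25 uM final for 3 h. LiveBLAzer B/G FRET substrate was added and plates incubated 2 h at room temperature.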

[12] = molecular target: Beta-2 adrenergic receptor (Homo sapiens) (UniProt P07550); assay: Adrenergic beta2 receptor (ADRB2) small molecule antagonists, cell-based qHTS assay (AID 1963592); also: series mostly up to about 92 µM; nearly all actives have a fitted effect of over 50% in size
Sequence of Beta-2 adrenergic receptor (Homo sapiens) (P07550 whole entry, looked up): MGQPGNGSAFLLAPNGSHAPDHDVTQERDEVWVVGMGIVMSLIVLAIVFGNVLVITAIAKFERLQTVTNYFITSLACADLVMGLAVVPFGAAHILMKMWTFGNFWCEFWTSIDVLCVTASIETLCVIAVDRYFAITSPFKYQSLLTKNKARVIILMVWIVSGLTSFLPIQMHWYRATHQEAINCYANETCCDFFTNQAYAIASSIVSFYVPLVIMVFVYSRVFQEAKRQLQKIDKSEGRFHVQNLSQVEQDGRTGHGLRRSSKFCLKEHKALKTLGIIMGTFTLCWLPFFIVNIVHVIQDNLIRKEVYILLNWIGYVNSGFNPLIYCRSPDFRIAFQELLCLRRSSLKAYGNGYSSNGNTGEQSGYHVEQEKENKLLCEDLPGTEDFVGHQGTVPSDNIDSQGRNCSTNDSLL
Procedure, shortened: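 Cells (CHO, stable ADRB2 overexpression) incubated 18-20hr at 37C; compounds added from DMSO; agonist mix (1nM isoproterenol, 100uM IBMX, 25uM Ro-20-1724) added; 0.5hr RT; d2-cAMP and anti-cAMP-cryptate added; 1hr RT; 665/615 nm read.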

[13] = molecular target: Beta-2 adrenergic receptor (Homo sapiens) (UniProt P07550); assay: Adrenergic beta2 receptor (ADRB2) small molecule agonists, cell-based qHTS assay (AID 1963593);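 also: CHO cells stably overexpressing human ADRB2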
Procedure, shortened: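 CHO cells stably over-expressing ADRB2 were plated overnight at 37C, then dosed with compounds plus a stimulation mix containing 100uM IBMX and 25uM Ro-20-1724 for 0.5hr at room temperature. cAMP was measured by HTRF competition, 1hr.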

[14] = molecular target: D(2) dopamine receptor (Homo sapiens) (UniProt P14416); assay: Dopamine D2 receptor (DRD2) small molecule agonists, cell-based qHTS assay (AID 1963594); also: nearly all actives have a fitted effect of over 35% in size
Sequence of D(2) dopamine receptor (Homo sapiens) (P14416 whole entry, looked up): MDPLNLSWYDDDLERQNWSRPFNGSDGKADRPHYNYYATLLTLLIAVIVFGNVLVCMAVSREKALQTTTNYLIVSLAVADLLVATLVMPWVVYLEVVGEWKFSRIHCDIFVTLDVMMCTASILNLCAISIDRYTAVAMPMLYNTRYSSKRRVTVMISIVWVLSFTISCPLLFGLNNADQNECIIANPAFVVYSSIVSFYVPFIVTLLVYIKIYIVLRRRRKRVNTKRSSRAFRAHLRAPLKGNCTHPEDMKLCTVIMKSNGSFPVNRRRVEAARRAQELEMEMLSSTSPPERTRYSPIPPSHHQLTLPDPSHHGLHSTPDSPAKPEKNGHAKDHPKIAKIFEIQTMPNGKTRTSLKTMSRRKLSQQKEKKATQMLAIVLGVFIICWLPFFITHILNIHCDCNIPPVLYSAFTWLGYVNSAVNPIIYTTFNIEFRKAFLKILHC
Procedure, shortened: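 HEK293 cells stably expressing human DRD2, pre-treated with PDE inhibitor Ro20-1724 (0.1 mM final) and compound 10 min at room temperature, then stimulated with NKH477 (200nM […]) for 30 min. cAMP read by HTRF (665/620 nm).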

[15] = molecular target: D(2) dopamine receptor (Homo sapiens) (UniProt P14416); assay: Dopamine D2 receptor (DRD2) small molecule antagonists, cell-based qHTS assay (AID 1963595; active = well fitted inhibition curve with a large enough effect in the signal ratio in the repeat runs, with a control signal flat; the % refers to the signal ratio)
Procedure, shortened: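 HTRF cAMP read-out at 665 and 620 nm emission (340 nm excitation). Antagonist mode: compounds were tested against 12 nM quinpirole in DRD2-HEK293 cells, with 200 nM NKH477 raising cAMP and 0.1 mM Ro20-1724 blocking its breakdown.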

[16] = Nuclear factor erythroid 2-related factor 2/antioxidant responsive element (Nrf2/ARE) small molecule agonists: luciferase reporter gene qHTS assay in human keratinocytes (AID 1919969); also: nearly all actives have a fitted effect of over 35% in size
[17] = molecular target: 5-hydroxytryptamine receptor 2A (Homo sapiens) (UniProt P28223); assay: 5-hydroxytryptamine receptor 2A (HTR2A) small molecule agonists, cell-based qHTS assay (AID 1963587); also: nearly all actives have a fitted effect of over 30% in size
Sequence of 5-hydroxytryptamine receptor 2A (Homo sapiens) (P28223 whole entry, looked up): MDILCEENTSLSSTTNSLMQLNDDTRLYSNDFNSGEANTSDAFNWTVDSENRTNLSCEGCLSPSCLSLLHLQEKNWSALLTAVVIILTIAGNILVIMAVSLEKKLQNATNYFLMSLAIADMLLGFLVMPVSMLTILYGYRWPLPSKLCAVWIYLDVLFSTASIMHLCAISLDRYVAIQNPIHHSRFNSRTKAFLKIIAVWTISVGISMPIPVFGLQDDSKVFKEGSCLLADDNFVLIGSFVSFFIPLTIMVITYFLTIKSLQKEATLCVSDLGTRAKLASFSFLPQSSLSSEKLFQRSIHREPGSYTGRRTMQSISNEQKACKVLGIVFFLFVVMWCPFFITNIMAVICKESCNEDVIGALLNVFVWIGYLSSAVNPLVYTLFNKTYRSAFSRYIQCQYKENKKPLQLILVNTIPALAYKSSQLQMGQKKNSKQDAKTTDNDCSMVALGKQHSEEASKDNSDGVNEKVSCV
Procedure, shortened: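 CHO cells stably expressing human HTR2A, plated 18 h, loaded with calcium dye 1 h at 37 C. Agonist mode: compounds added and intracellular calcium fluorescence recorded kinetically for 2 min at 1 sec intervals.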

[18] = molecular target: Muscarinic acetylcholine receptor M1 (Homo sapiens) (UniProt P11229); assay: Cholinergic receptor muscarinic 1 (CHRM1) small molecule antagonists, cell-based qHTS assay (AID 1963588); also: nearly all actives have a fitted effect of over 40% in size
Sequence of Muscarinic acetylcholine receptor M1 (Homo sapiens) (P11229 whole entry, looked up): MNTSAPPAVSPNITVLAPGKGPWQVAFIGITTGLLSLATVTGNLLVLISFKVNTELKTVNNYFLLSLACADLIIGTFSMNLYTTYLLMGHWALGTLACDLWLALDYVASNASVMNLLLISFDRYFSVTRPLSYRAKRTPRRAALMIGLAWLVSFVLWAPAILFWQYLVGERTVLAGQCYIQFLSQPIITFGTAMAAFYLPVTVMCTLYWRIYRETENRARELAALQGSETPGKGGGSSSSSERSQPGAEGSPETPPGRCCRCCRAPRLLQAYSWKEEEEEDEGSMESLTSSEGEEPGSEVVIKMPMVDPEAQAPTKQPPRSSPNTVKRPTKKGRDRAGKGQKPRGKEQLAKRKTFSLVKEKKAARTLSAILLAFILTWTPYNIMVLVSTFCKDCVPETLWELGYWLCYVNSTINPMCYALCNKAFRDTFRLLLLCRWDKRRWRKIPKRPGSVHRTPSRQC
Procedure, shortened: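 CHRM1-CHO calcium-flux assay, antagonist mode. Cells were seeded 18 h, dye-loaded 1 h at 37 C and given compound for 5 min at RT, then acetylcholine was added at 50nM. FDSS fluorescence was read 3 min; 15 concentrations, three runs.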

[19] = molecular target: Muscarinic acetylcholine receptor M1 (Homo sapiens) (UniProt P11229); assay: Cholinergic receptor muscarinic 1 (CHRM1) small molecule agonists, cell-based qHTS assay (AID 1963589); also: nearly all actives have a fitted effect of over 35% in size
Procedure, shortened: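 CHO cells stably expressing human CHRM1, seeded 18 h at 37 C/5% CO2, dye-loaded 1 h at 37 C, then given compound in agonist mode; intracellular calcium fluorescence read kinetically at 1 s intervals. Fifteen concentrations, three independent runs.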

[20] = molecular target: 5-hydroxytryptamine receptor 2A (Homo sapiens) (UniProt P28223); assay: 5-hydroxytryptamine receptor 2A (HTR2A) small molecule antagonists, cell-based qHTS assay (AID 1963586); also: nearly all actives have a fitted effect of over 45% in size
Procedure, shortened: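 Antagonist-mode intracellular calcium assay: DOI (4 nM) added after 5 min compound pre-incubation at room temperature to dye-loaded HTR2A-CHO cells. Fluorescence followed for 3 min, sampled every second.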
% is scaled to controls: 0 for no effect and ±100 for the full control effect.

NC(Cc1ccc(F)cc1)C(=O)O (centres undefined)
inactive: activity change [1] -0.388% [at 5.22 µM, active compounds read high] | activation [2] 2.03% [at 6.97 µM] | activation [3] -0.478% [at 5.23 µM] | activation [4] 4.13% [at 5.99 µM] | activation [5] 1.09% [at 5.99 µM] | activity change, negative = cytotoxicity [6] 3.36% [at 5.99 µM] | activity change, negative = cytotoxicity [7] 9.8% [at 5.99 µM] | activity change, negative = cytotoxicity [8] -3.36% [at 5.99 µM] | activation [9] 1.84% [at 5.99 µM] | activation [10] -1.9% [at 8.39 µM] | activity change, negative = inhibition [11] -1.08% [at 8.39 µM] | activity change, negative = inhibition [12] -3.88% [at 8.39 µM] | activation [13] -31.2% [at 8.39 µM] | activation [14] 1.24% [at 8.39 µM] | activity change, negative = inhibition [15] 11.6% [at 8.38 µM]

CC(C)n1nc(-c2cc3cc(O)ccc3[nH]2)c2c(N)ncnc21
inactive: Potency [16] | Potency [5] | Potency [6] | Potency [9] | Potency [17] | Potency [18] | Potency [19] | Potency [12] | Potency [14] | Potency [15]

C=CC(C)=CCC=C(C)C
inactive: Potency [1] | Potency [2] | Potency [3] | Potency [4] | Potency [5] | Potency [6] | Potency [7] | Potency [8] | Potency [9] | Potency [20] | Potency [17] | Potency [18] | Potency [19] | Potency [10] | Potency [12] | Potency [13] | Potency [14] | Potency [15]

COc1cccc(N)c1
inactive: Potency [1] | Potency [2] | Potency [3] | Potency [4] | Potency [5] | Potency [6] | Potency [7] | Potency [8] | Potency [9] | Potency [20] | Potency [17] | Potency [18] | Potency [19] | Potency [10] | Potency [12] | Potency [14] | Potency [15]

CSc1ccc(O)cc1C
inactive: Potency [1] | Potency [2] | Potency [3] | Potency [4] | Potency [5] | Potency [6] | Potency [7] | Potency [8] | Potency [9] | Potency [20] | Potency [17] | Potency [18] | Potency [19] | Potency [10] | Potency [11] | Potency [12] | Potency [14] | Potency [15]

N=C(N)N
inactive: Potency [1] | Potency [2] | Potency [3] | Potency [4] | Potency [5] | Potency [6] | Potency [7] | Potency [8] | Potency [9] | Potency [20] | Potency [17] | Potency [10] | Potency [11] | Potency [12] | Potency [15]

C[C@@H](O[C@H]1OCCN(Cc2n[nH]c(=O)[nH]2)[C@H]1c1ccc(F)cc1)c1cc(C(F)(F)F)cc(C(F)(F)F)c1
inactive: Potency [1] | Potency [2] | Potency [3] | Potency [4] | Potency [5] | Potency [6] | Potency [7] | Potency [9] | Potency [18] | Potency [19] | Potency [12] | Potency [14]

CC[C@H]1OC(=O)[C@H](C)[C@@H](O[C@H]2C[C@@](C)(OC)[C@@H](O)[C@H](C)O2)[C@H](C)[C@@H](O[C@@H]2O[C@H](C)C[C@H](N(C)C)[C@H]2O)[C@](C)(O)C[C@@H](C)CN(C)[C@H](C)[C@@H](O)[C@]1(C)O
inactive: Potency [1] | Potency [2] | Potency [3] | Potency [4] | Potency [5] | Potency [6] | Potency [7] | Potency [8] | Potency [9] | Potency [10] | Potency [12] | Potency [13] | Potency [14] | Potency [15]
